Measurements from the supplement of paper PMC3898565.
Counter-ions that a name gives are not always drawn. ± gives the uncertainty stated by the source.

Test system: U87
Assay: cell viability relative to vehicle control; higher = less growth inhibition (less active)
Conditions: 10 µM; 72 h
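Note: viable cell number estimated from Alamar Blue fluorescence read at 560/90, part of a single-dose primary screen of an FDA-approved drug library.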

## NC1CCN(c2cccc(Cl)n2)CC1
  cell viability: 97.7 ± 4%

## CC(C)c1ccc2c(c1)c(SC(C)(C)C)c(CC(C)(C)C(=O)O)n2Cc1ccc(Cl)cc1
  cell viability: 99 ± 1.3%

## CN1CCN(CCCN2c3ccccc3Sc3ccc(Cl)cc32)CC1
  cell viability: 95.9 ± 7%

## CCOC(=O)[C@H](CCc1ccccc1)N[C@@H](C)C(=O)N1[C@H](C(=O)O)C[C@@H]2CCC[C@@H]21
  cell viability: 101 ± 1.5%

## O=C(O)COCCN1CCN([C@H](c2ccccc2)c2ccc(Cl)cc2)CC1
  cell viability: 101.2 ± 0.57%

## COc1cc(C)c(Cc2cnc(N)nc2N)cc1OC
  cell viability: 100 ± 1.7%

## CC12CC3CC(C)(C1)CC(N)(C3)C2
  cell viability: 123 ± 1.4%

## NC(=O)OCC(COC(N)=O)c1ccccc1 [Felbamate]
  cell viability: 105.7 ± 1%

## CO[C@H]1/C=C/O[C@@]2(C)Oc3c(C)c(O)c4c(O)c(c5c(nc6cc(C)ccn65)c4c3C2=O)NC(=O)/C(C)=C\C=C\[C@H](C)[C@H](O)[C@@H](C)[C@@H](O)[C@@H](C)[C@H](OC(C)=O)[C@@H]1C
  cell viability: 96.1 ± 1.3%

## Cc1c(OCC(F)(F)F)ccnc1C[S+]([O-])c1nc2ccccc2[nH]1 (centres undefined)
  cell viability: 104.7 ± 0.78%

## CC(=O)[C@]1(O)Cc2c(O)c3c(c(O)c2[C@@H](O[C@H]2C[C@H](N)[C@H](O)[C@H](C)O2)C1)C(=O)c1ccccc1C3=O [Idarubicin HCL]
  cell viability: 31.6 ± 2.3%

## CCCCC1=NC2(CCCC2)C(=O)N1Cc1ccc(-c2ccccc2-c2nnn[nH]2)cc1
  cell viability: 98 ± 3.2%

## CN(C)CCC=C1c2ccccc2COc2ccccc21 [Doxepin]
  cell viability: 101.6 ± 0.79%

## C[C@]12C[C@H](O)[C@H]3[C@@H](CCC4=CC(=O)CC[C@@]43C)[C@@H]1CC[C@@H]2C(=O)CO
  cell viability: 105 ± 1.5%
